Source: the supplement of paper PMC11732987, “Enantioselective OTUD7B fragment discovery through chemoproteomics screening and high-throughput optimisation” (Communications Chemistry, 2025)

Legend:
Test in all cases: log2 ratio of Biotin-Ahx-Ub-VS probe labelling (fragment/DMSO); higher = less target engagement (more negative = stronger competition), active = hit call of the paper (q ≤ 0.05, log2 ratio ≤ -1)
Settings in all cases: compound concentration: 200 uM; treatment time: 3 h
[1] = target: T1, USP42 (UniProt Q9H9J4)
T1 sequence (whole entry): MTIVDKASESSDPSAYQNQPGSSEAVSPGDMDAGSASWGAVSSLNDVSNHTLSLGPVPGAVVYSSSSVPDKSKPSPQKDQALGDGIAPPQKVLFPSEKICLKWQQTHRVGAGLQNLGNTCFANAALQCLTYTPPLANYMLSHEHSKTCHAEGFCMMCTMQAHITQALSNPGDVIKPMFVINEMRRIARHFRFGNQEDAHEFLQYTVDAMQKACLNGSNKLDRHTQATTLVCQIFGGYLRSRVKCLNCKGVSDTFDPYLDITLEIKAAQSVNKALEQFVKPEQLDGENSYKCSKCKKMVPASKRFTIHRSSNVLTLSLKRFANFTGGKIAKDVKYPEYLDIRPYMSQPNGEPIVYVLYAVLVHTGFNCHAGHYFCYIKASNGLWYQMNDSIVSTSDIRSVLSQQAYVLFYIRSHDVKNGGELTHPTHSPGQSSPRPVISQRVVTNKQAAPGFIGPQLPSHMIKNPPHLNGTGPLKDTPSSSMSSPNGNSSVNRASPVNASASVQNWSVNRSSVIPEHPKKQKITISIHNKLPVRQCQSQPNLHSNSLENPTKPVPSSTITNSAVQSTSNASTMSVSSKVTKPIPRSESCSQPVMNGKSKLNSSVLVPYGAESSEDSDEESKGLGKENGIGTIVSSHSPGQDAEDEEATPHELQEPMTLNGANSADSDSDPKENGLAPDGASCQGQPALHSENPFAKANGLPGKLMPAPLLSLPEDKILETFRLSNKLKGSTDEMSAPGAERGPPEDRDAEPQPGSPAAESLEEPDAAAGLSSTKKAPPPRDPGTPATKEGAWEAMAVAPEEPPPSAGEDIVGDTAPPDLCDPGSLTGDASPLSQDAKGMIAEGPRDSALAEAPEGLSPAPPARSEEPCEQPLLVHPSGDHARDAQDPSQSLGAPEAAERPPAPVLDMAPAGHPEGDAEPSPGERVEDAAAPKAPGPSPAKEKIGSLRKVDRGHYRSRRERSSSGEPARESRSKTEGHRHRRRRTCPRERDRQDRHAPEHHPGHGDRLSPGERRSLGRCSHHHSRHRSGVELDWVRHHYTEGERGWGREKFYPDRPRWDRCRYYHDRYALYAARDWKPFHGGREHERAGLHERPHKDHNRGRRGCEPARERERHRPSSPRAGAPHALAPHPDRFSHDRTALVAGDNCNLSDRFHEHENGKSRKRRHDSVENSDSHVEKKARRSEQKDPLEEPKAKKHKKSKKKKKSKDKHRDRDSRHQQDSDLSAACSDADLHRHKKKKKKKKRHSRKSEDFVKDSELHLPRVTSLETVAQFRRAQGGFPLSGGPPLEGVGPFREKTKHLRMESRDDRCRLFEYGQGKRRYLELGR
Summary of the method: (§1)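 HEK293T lysate in Tris/CHAPS/IGEPAL buffer with protease inhibitors (495 µg per sample) was given fragment at 200 µM or vehicle for 3 h, in triplicate. It then received Biotin-Ahx-Ub-VS at 0.5 µM final for 1 h. Labelled DUBs were NeutrAvidin-enriched, digested with LysC and trypsin, and run by diaPASEF LC-MS/MS. Values are average log2 fragment/vehicle ratios by unpaired t-test on global-median-normalised Spectronaut quantities of proteins with ≥2 unique peptides.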

[2] = target: USP46 (UniProt P62068)
Summary of the method: as §1

[3] = target: T2, USP47 (UniProt Q96K76)
T2 sequence (whole entry): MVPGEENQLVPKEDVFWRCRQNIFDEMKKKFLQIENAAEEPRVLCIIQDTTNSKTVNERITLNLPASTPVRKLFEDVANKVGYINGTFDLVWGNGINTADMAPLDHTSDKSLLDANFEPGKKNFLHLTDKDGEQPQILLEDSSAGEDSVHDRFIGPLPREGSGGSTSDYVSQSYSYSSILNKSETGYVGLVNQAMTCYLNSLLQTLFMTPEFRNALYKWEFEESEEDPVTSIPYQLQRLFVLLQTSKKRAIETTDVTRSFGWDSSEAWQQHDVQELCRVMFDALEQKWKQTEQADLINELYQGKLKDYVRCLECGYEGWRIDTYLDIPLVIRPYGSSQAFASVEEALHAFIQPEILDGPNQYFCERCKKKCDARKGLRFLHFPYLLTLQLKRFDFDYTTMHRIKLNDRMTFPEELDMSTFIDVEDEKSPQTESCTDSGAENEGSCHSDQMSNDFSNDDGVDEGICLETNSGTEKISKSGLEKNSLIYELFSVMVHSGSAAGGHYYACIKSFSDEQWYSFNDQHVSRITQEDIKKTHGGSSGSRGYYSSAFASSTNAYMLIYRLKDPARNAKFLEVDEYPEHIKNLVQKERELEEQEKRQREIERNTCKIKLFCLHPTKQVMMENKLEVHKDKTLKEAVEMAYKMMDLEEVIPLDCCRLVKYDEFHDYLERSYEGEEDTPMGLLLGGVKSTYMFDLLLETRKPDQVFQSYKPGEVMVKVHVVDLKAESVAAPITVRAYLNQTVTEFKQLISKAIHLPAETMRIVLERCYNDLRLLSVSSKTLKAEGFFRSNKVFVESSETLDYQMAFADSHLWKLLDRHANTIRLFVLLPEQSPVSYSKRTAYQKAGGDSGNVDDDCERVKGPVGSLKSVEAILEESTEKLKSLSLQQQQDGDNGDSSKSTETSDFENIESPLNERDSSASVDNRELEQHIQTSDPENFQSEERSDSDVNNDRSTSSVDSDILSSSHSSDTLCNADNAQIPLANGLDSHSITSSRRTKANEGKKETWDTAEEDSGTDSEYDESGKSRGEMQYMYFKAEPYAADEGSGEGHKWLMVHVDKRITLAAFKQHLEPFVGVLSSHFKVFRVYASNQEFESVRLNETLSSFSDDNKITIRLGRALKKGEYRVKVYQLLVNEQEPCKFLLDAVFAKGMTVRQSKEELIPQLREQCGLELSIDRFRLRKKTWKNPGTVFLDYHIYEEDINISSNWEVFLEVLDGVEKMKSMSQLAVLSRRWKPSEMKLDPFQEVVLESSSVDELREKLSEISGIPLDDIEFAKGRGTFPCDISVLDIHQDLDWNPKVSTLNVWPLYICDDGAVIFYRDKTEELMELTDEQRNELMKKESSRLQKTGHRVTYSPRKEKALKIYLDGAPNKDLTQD
Summary of the method: as §1

[4] = target: T3, USP48 (UniProt Q86UV5)
T3 sequence (whole entry): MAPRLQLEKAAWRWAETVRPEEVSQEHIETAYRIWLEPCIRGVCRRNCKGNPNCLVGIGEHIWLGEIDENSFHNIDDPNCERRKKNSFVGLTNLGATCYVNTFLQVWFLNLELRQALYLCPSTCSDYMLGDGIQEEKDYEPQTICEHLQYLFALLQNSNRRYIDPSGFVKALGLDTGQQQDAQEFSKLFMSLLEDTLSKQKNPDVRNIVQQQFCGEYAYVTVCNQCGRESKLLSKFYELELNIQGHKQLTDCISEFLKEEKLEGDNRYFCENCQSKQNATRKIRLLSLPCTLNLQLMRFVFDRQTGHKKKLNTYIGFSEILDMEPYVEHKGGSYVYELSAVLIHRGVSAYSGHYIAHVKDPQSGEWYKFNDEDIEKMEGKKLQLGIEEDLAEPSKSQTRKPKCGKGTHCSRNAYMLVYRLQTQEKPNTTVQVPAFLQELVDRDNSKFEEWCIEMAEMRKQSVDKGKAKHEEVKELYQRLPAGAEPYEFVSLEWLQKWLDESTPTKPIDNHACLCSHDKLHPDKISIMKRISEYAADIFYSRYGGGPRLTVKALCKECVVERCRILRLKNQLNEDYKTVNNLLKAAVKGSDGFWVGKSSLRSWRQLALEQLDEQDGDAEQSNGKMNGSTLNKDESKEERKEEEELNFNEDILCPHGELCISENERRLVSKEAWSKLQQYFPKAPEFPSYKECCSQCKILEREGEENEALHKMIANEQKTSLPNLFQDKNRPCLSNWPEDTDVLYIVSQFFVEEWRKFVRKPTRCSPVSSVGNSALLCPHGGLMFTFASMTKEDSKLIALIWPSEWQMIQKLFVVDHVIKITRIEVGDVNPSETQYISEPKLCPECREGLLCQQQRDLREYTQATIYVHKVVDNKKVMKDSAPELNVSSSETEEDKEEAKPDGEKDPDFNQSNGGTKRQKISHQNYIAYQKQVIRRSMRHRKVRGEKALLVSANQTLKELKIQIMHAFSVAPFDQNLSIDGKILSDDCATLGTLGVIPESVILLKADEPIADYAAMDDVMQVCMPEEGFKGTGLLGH
Summary of the method: as §1

[5] = target: T4, USP5 (UniProt P45974)
T4 sequence (whole entry): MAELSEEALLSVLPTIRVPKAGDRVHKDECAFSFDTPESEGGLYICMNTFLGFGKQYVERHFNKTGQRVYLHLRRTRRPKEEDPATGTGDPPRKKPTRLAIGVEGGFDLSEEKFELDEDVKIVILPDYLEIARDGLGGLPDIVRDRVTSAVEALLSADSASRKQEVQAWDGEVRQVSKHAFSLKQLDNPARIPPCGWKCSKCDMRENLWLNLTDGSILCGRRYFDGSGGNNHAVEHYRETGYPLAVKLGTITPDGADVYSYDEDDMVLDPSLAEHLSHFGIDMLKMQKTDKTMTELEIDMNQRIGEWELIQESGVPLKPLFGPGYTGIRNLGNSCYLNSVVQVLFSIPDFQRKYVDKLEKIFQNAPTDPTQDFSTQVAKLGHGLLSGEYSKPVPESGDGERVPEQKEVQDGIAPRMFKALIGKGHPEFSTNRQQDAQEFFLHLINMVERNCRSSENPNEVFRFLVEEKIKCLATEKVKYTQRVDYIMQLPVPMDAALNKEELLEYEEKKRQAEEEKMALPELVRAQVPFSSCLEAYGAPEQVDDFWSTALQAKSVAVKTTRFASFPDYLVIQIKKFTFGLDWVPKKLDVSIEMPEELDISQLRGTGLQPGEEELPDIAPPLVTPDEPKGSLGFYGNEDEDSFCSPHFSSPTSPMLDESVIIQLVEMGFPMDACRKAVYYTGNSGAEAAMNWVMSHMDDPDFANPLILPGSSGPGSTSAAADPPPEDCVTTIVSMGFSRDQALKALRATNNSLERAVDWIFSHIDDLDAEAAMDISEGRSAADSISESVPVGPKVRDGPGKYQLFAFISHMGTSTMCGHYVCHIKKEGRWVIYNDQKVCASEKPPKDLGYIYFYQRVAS
Summary of the method: as §1

[6] = target: USP54 (UniProt Q70EL1)
Summary of the method: as §1

[7] = target: USP7 (UniProt Q93009)
Summary of the method: as §1

[8] = target: T5, USP8 (UniProt P40818)
T5 sequence (whole entry): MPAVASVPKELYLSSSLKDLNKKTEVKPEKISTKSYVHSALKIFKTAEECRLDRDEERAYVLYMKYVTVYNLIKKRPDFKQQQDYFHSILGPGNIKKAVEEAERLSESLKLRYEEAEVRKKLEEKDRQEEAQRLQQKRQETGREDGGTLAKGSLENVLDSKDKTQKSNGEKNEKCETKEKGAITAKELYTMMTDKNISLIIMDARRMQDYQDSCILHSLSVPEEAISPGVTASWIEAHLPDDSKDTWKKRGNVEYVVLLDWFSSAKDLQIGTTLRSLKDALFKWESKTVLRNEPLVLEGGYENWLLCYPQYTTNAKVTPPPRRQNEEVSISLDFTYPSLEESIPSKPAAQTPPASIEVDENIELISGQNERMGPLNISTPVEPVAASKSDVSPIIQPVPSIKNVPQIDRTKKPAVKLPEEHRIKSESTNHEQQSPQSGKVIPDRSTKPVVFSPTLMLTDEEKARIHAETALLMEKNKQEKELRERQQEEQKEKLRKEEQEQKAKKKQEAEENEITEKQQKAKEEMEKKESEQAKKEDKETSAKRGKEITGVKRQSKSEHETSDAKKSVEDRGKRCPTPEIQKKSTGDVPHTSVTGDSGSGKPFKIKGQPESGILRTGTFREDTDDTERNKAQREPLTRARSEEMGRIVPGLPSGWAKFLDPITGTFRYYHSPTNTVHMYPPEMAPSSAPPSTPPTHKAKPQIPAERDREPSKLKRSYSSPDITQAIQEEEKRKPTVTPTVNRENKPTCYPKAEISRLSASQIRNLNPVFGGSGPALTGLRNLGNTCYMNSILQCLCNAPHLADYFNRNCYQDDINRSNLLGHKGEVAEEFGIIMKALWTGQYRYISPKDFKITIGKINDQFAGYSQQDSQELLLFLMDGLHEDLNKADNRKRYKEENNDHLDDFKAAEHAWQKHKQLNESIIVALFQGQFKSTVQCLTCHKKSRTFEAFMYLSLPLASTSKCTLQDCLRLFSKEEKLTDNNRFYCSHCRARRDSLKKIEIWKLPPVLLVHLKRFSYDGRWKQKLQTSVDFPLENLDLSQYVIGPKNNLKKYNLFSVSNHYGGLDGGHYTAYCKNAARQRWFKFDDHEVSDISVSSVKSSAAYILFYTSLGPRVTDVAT
Summary of the method: as §1

Measured: log2 ratio of Biotin-Ahx-Ub-VS probe labelling

Chain of USP54 (Q70EL1 whole entry): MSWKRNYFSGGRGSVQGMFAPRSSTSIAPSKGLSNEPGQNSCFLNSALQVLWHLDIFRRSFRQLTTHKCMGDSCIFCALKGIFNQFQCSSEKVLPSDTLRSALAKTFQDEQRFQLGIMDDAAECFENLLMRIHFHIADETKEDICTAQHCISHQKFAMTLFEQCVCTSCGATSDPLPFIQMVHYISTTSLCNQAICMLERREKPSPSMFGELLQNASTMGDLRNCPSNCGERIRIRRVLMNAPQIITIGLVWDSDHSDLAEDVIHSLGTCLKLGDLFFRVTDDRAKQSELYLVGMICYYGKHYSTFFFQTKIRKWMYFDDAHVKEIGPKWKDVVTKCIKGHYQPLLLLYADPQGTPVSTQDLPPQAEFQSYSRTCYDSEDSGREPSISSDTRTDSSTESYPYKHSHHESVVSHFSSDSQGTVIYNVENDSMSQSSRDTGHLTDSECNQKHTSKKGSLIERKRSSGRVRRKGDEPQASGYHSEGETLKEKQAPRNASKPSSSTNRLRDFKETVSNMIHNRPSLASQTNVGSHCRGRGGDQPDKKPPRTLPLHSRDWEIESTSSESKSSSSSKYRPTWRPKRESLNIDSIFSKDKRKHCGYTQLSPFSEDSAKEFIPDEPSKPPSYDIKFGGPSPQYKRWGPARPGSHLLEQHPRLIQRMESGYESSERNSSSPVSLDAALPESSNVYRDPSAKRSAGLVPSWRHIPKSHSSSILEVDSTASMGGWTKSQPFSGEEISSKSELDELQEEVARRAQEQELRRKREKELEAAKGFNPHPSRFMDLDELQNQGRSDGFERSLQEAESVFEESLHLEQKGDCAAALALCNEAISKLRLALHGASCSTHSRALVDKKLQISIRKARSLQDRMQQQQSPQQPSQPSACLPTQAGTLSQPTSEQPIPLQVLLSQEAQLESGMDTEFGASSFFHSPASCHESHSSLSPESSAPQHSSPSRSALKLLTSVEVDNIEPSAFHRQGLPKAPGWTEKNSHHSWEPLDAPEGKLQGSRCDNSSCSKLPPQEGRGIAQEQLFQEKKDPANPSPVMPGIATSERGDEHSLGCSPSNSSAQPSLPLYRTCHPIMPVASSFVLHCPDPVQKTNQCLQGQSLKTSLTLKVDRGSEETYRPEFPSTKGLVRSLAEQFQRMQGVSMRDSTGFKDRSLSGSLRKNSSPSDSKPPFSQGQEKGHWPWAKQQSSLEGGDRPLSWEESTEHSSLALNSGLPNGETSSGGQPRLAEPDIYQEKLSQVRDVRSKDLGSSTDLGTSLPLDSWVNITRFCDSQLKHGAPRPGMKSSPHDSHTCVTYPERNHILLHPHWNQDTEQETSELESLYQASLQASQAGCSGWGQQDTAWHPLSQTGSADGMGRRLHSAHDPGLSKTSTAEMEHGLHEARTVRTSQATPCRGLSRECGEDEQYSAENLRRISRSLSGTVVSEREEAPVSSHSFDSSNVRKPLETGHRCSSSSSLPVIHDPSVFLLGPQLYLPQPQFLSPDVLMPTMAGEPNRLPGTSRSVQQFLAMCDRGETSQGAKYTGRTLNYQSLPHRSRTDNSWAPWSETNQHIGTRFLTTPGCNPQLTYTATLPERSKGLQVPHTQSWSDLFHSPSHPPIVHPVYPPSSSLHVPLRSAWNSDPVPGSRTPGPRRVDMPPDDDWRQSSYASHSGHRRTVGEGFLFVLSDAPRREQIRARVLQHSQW
Chain of USP7 (Q93009 whole entry, looked up): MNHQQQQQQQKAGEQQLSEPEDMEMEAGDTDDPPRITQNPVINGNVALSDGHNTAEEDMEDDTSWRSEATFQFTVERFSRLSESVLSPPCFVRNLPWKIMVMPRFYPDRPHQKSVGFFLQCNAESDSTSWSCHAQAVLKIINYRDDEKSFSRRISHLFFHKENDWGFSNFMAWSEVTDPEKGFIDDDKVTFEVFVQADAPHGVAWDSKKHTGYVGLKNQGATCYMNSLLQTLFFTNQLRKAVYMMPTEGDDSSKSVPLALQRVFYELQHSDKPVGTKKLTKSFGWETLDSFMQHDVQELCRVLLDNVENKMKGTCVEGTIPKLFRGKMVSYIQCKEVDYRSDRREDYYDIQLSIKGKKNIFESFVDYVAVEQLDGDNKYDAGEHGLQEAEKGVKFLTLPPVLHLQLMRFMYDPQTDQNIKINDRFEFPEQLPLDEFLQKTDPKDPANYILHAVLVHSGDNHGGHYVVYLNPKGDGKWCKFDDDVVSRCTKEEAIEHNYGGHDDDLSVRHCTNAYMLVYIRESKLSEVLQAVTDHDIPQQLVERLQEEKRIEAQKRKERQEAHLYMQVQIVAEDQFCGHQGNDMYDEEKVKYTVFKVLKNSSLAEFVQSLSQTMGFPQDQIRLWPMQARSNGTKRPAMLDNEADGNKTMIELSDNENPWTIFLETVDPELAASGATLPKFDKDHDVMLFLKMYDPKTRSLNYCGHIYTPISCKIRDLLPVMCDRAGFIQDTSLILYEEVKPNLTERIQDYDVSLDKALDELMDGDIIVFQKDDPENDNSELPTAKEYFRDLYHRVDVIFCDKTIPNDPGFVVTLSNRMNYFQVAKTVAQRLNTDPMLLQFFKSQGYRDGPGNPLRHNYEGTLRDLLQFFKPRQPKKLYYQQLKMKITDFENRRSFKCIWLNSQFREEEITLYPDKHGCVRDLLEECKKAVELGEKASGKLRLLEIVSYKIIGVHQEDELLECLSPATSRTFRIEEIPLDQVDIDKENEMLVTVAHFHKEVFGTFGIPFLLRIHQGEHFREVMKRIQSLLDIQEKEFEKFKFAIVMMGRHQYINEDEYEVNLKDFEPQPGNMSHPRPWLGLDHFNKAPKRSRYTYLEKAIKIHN
Chain of USP46 (P62068 whole entry): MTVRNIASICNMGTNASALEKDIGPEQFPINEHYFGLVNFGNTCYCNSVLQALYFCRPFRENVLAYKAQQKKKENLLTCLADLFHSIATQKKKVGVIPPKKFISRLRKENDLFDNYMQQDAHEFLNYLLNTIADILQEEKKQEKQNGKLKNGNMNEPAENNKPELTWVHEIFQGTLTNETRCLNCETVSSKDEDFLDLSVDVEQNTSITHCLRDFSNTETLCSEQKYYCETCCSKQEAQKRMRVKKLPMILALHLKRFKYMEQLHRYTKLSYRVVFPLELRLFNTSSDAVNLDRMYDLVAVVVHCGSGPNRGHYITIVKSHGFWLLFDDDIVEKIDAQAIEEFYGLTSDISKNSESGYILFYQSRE

Cc1ccc(CC(NC(=O)CCl)c2ccccn2)cc1.Cl (stereo not drawn)
inactive: [1] -0.109 | [2] 0.168 | [3] 0.0361 | [4] 0.0528 | [5] -0.125 | [6] 0.195 | [7] -0.0773 | [8] 0.0199
